# Screening data (PubChem)
# D3 antag – blocks the human D3 dopamine receptor. P35462. 2.5% of 360,000 active. D3R cells, DiscoveRx beta-arrestin luminescence, antagonist mode; stronger effect = lower value. max response, negative = inhibition, %; in the data active = max response below about -50%; also: % is scaled to controls: 0 for no effect and ±100 for the full control effect
#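 Cells expressing the human receptor were seeded at 1500 cells/well, incubated overnight at 37 degrees C in 5% CO2, then exposed to library compounds with dopamine controls for 90 minutes at 37 degrees C before luminescent detection.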
# D1 antag – blocks dopamine activation of the human D1 receptor; P21728; activity change, negative = inhibition, % at 10 µM; HEK293 TREx D1 cells, calcium flux, dopamine EC80; stronger effect = lower value; 3.2% of 360,000 active; in the data active = activity change below about -30%; also: % is scaled to controls: 0 for no effect and ±100 for the full control effect
# Target sequence (P21728 whole entry, looked up): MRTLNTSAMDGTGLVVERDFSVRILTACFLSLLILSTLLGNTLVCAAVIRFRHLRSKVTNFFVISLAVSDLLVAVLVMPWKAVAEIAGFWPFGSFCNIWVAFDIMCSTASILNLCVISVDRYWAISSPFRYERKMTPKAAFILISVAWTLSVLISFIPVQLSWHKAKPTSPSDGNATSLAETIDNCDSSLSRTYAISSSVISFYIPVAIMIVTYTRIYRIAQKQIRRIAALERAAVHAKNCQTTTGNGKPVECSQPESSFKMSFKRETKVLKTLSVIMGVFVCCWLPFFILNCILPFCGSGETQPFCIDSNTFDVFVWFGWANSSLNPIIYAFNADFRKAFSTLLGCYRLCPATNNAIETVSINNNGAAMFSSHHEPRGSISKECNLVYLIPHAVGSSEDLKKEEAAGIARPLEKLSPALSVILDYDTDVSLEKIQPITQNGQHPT
#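 After overnight tetracycline induction at 30 C, force-coupled D1 HEK293 cells took up a no-wash calcium dye at room temperature. Compounds were added and monitored 180 s, and the response to EC80 dopamine was then recorded.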
# D1 PAM – potentiators of human D1 dopamine receptor; potentiation, % at 10 µM; 0.036% of 360,000 active; HEK293 TREx D1 cells, calcium flux, dopamine EC20 potentiation; P21728; AID 504651; in the data active = potentiation above about 30%; also: 0% is about no effect
# D3 ag – D3 dopamine receptor (human) agonism. D3R DiscoveRx beta-arrestin cells, luminescence, 90 min. 0.58% of 410,000 active. max activation, %. P35462; in the data active = max activation above about 30%; also: 0% is about no effect
#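 Cells at 1500/well, incubated overnight, then treated with pinned compounds (dopamine as control) for 90 min at 37 degrees C. DiscoveRx reagent added for 30 - 60 minutes at room temperature; luminescence read.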
# D1 agonist – activates the human D1 dopamine receptor. 1% of 360,000 active. activation, % at 2 µM. HEK293 T-REx D1 cells, calcium flux, agonist mode. P21728; in the data active = activation above about 30%; also: 0% is about no effect
#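 Tetracycline-induced HEK293 TREx D1 cells, force-coupled to calcium signalling, were dye-loaded with a no-wash calcium kit. Compound was pin-added after a 10 s baseline. Fluorescence was read kinetically at 1 cycle/s for 180 s, with calcium rises flagged as agonism.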
# Numbers without * were called inactive; ? = inconclusive; . = no result shown. Shown are actives, neighbours in structure and some others; about 6.1% of the full set was active somewhere.
SMILES,D3 antag,D1 antag,D1 PAM,D3 ag,D1 agonist
S=P(N1CCOCC1)(N1CC1)N1CC1,-1,.,.,34*,.
O=C1NCN(c2ccccc2)C12CCN(C(c1cc3ccccc3o1)c1nnnn1C1CCCCC1)CC2 (stereo not drawn),37,.,.,11,.
COc1ccc2c(c1OC)CN1CCc3cc4c(cc3[C@H]1C2)OCO4,-113*,-80*,-13,-65,1
Nc1c(Cl)c(Cl)c(Cl)c(Cl)c1Cl,.,.,.,12,.
COc1ccc(Br)cc1CN1CCN(CCO)CC1,-87*,19,6,-32,4
c1cncc(C2CCCCN2Cc2ccc3c(c2)OCO3)c1 (stereo not drawn),-15,-38*,-2,1,1
CCN(CC)c1ccc(/C=C/[N+](=O)[O-])cc1,-14,-19,-3,-2,254*
COc1ccc(C(CNC(=O)Cc2ccc(Cl)c(Cl)c2)N(C)C)cc1 (stereo not drawn),-2,-12,1,-13,3
O=C(NC[P+](=O)O)OCc1ccccc1,10,19,-4,5,3
CN(C)c1ccc(/C=C2/C(=O)NC(=O)N(CCc3ccc(F)cc3)C2=O)cc1,7,-1,-6,4,-1
CC(C)(C)c1ccc(OCC(=O)Nc2ccc(Cl)cc2C(=O)c2ccccc2)cc1,.,8,0,4,0
COc1ccc2c(c1)CC1(CN2C)C(=O)NC(=O)N(c2ccc(F)cc2)C1=O (stereo not drawn),3,-82*,1,5,1
Cc1cccc(C)c1NC(=O)CN1CCCC1=O,.,.,.,-11,.
CCOc1ccc2c3c1O[C@H]1[C@@H](O)C=C[C@H]4[C@@H](C2)N(C)CC[C@@]341,.,.,.,2,.
COc1cc2nc(CN3CC=C(c4ccccc4)CC3)[nH]c(=O)c2cc1OC,22,.,.,5,.
CCCc1nc(SC)ncc1C(=O)Nc1ccc(Cl)cc1C(=O)c1ccccc1,.,10,-1,9,1
Cc1ccc(C)c(C2(O)CC(C)N(C)CC2C)c1 (stereo not drawn),-10,-46*,-5,-4,1
NC(N)=N/N=C/c1ccc(N(c2ccccc2)c2ccccc2)cc1,?,85,15,1,17
C[N+]1(C)[C@@H]2CC[C@H]1CC(OC(=O)C(c1ccccc1)c1ccccc1)C2 (stereo partly drawn),8,13,1,4,4
O=[N+]([O-])c1ccc(O)c([N+](=O)[O-])c1,-7,.,.,14,.
C[C@H](CN1CCOCC1)C(C(=O)N1CCCC1)(c1ccccc1)c1ccccc1,.,.,.,-14,.
O=C(CN1CC=C(c2ccccc2)CC1)Nc1c(Cl)cccc1Cl,-71*,-9,-6,1,4
COc1ccccc1N1CCN(Cc2ccc(Br)s2)CC1,-69*,3,-7,-6,-2
Cc1sc2ccccc2c1CC1=NCCN1,-29,-47*,-9,-54,5
COc1ccc2c3c1OC1C(O)C=CC4[C@@H](C2)N(C)CC[C@]314 (stereo partly drawn),-13,.,.,0,.
SMILES,D3 antag,D1 antag,D1 PAM,D3 ag,D1 agonist
COc1ccc(CC(=O)N(C)C2CCCN(Cc3ccccc3F)C2)cc1OC (stereo not drawn),-17,25,-3,-3,7
CCC1(c2ccccc2)C(=O)NC(=O)NC1=O,-116*,.,.,-7,.
CC(=O)Oc1ccc2c3c1O[C@H]1[C@@H](OC(C)=O)C=C[C@H]4[C@@H](C2)N(C)CC[C@@]341,.,.,.,3,.
CC1(C)C(C=C(Cl)Cl)C1C(=O)OC(C#N)c1cccc(Oc2ccccc2)c1 (stereo not drawn),.,.,.,-8,.
CSc1ccc(CN2CCN(Cc3ccccc3Cl)CC2)cc1,-97*,3,2,-2,5
CCOC(=O)C1(c2ccccc2)CCN(CCC(C#N)(c2ccccc2)c2ccccc2)CC1,-72*,.,.,-77,.
CCCSP(=O)(OCC)SCCC,.,.,.,8,.
COc1cc2c(cc1O)CC1c3c(cc(O)c(OC)c3-2)CCN1C (stereo not drawn),-14,.,.,-10,.
CC(=NCCN1CCCCC1)c1c(O)[nH]c(=O)[nH]c1=O,-53*,-12,-4,-2,20
CCC(CO)NC(=O)C1C=C2c3cccc4[nH]cc(c34)CC2N(C)C1 (stereo not drawn),-57*,-86*,-14,15,25
COc1cccc(NC(=O)c2cccn(Cc3ccccc3C)c2=O)c1,.,-11,-5,-2,9
O=C1NC(=O)N(Cc2ccc(F)cc2)C(=O)/C1=C\c1ccc([N+](=O)[O-])s1,-55*,0,16,-13,15
